# Assay results reported in PubChem BioAssay (NCI).
# Where “and” joins values, the source holds several entries; their conditions need not be identical. Equal values may be shown once. About 83,000 compounds went through this panel and 20% of them were active in at least one assay; those are over-represented in the sample as a whole.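 Assay: single dose, 48 h. Readout: percent growth (0 = no net growth; negative = cell death). Active: <10.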 Unmarked numbers belong to inactive results. Calls of active or inactive are those of the source.
# Tests used:
# Assay in all cases: NCI-60 one-dose screen, 48 h (100 = growth as untreated, 0 = no growth, -100 = all killed)
# Details in all cases: 10 µM unless noted
# HCT-15 colon = test system: HCT-15 colon
# HT29 colon = test system: HT29 colon
# SNB-75 CNS = test system: SNB-75 CNS
# SNB-19 CNS = test system: SNB-19 CNS
# U251 CNS = test system: U251 CNS
# PC-3 prostate = test system: PC-3 prostate
# SK-MEL-5 melanoma = test system: SK-MEL-5 melanoma
# UACC-62 melanoma = test system: UACC-62 melanoma
# LOX IMVI melanoma = test system: LOX IMVI melanoma
# SK-MEL-28 melanoma = test system: SK-MEL-28 melanoma
Compound,growth (HCT-15 colon),growth (HT29 colon),growth (SNB-75 CNS),growth (SNB-19 CNS),growth (U251 CNS),growth (PC-3 prostate),growth (SK-MEL-5 melanoma),growth (UACC-62 melanoma),growth (LOX IMVI melanoma),growth (SK-MEL-28 melanoma)
Cc1nc(N)sc1-c1csc(Nc2ccc(C(F)(F)F)cc2)n1,7.03% (active),-27.6% (active),56.5%,47.3%,53.3%,36.5%,-43% (active),22.2%,6.07% (active),42.1%
Cc1[nH]c(C(=O)Nc2ccccc2OCc2cccc(C(=O)NCCN)c2)cc1Cl,106%,69.4%,74.4%,85.8%,53.3%,96.5%,99.3%,68.4%,35.6%,37.6%
CN(C)S(=O)(=O)c1ccc(-c2nc(C(Cl)Cl)nc3cc(-c4ccc(F)cc4)nn23)cc1,-35.7% (active),-5.58% (active),48.3%,23.5%,2.76% (active),26.7%,55.1%,26%,-6.07% (active),27.1%
O=C1/C(=C/c2cc(F)cc(F)c2)Cc2cc3c(cc21)OCO3,27.2%,22.1%,6.56% (active),49.7%,43.4%,25.3%,23.6%,24.3%,38.5%,57.8%
CN1CCN(Cc2ccc(/C=N/Nc3ccnc4cc(Cl)ccc34)cc2)CC1,38.2%,42.5%,99%,98.2%,84.6%,75.8%,94.3%,104%,15.3%,98%
CN1CCN(c2ccc(Nc3nc(NCCNS(=O)(=O)c4ccc(Cl)cc4)c4sccc4n3)cc2)CC1,47.7%,44.3%,72.9%,104%,60.1%,81.8%,93.6%,98.5%,92%,94.5%
Clc1cccc(/C=N/Nc2nc(N/N=C/c3cccc(Cl)c3)nc(N3CCCCC3)n2)c1,79.8%,85.6%,102%,98.6%,91.7%,76%,80.6%,79.2%,105%,96.2%
Cc1ccc2c(n1)C(=O)C(Cl)=C(Nc1ccc(C(F)(F)F)cc1)C2=O,-58.6% (active),96.8%,115%,97.5%,91.5%,72.4%,95.3%,96.6%,-57.1% (active),51%
C#CCn1cc(/C=N/Nc2nc(-c3ccc(Br)cc3)cs2)c2ccccc21,95.3%,104%,95.4%,96.6%,101%,91.7%,98.7%,91.5%,94.4%,103%
O=c1[nH][nH]c(-c2ccc(F)cc2)c1-c1nc2ccccc2s1,85%,110%,88.4%,80.5%,98.8%,90.3%,98.8%,81.8%,93.1%,97.7%
C#C[C@]1(O)CC[C@H]2[C@@H]3CC=C4c5sc(N(C)c6ccccc6)nc5CC[C@]4(C)[C@H]3CC[C@@]21C,27.8%,-3.51% (active),99.8%,91.3%,60.6%,59.1%,87.3%,77%,67.8%,76.9%
CC(C)NC(=O)c1cc(-c2ccc(NC(=O)Nc3ccc(F)cc3)cc2)nc2cccnc12,99.5%,104%,101%,99.9%,104%,96.7%,101%,96%,98%,107%
O=C(COc1ccc(/C=C2\C(=O)Nc3ccc(F)cc32)cc1)Nc1ccccc1,99.1%,107%,94.7%,93.3%,94.4%,94.9%,100%,88.1%,79.6%,106%
CCN(CC)c1ccc(/C=N/NC(=O)c2ccc(S(N)(=O)=O)cc2)cc1,20.4%,30.8%,71.1%,36.9%,33.5%,43.8%,-0.119% (active),15.7%,0.095% (active),22.5%
CC1=C(C)C(=O)C(Nc2ccc3c(c2)OCCO3)=C(Br)C1=O,98.1%,108%,83.7%,98.5%,103%,86%,89.1%,92.1%,20.3%,107%
O=C(CSc1cc[n+](CCCCO)c2ccccc12)n1ccc2ccccc21,104%,103%,96.1%,100%,96.3%,97.6%,98.7%,93.5%,103%,110%
Cc1ccc(C(=O)CSc2nc3ccccc3c(=O)n2C)cc1,94.5%,111%,75.5%,94.9%,94.6%,88.5%,81.4%,70.3%,93%,101%
O=C1[C@@H]2Cc3c([nH]c4ccccc34)[C@@H](c3ccc(Cl)cc3)N2C(=O)CN1C1CCN(Cc2ccccc2)CC1,34.1%,-28.4% (active),29%,50.5%,34.7%,21.4%,54.2%,62.3%,-15% (active),88.1%
COc1cc(-c2nc(-c3ccccc3)[nH]c2-c2ccnc(NCCCNS(=O)(=O)c3ccc(C(F)(F)F)cc3)n2)ccc1Cl,14.3% and 22.5%,43.9% and 17.9%,58.6% and 67.5%,57.1% and 54.1%,40.7% and 39.8%,15.4% and 20.3%,22.4% and 52.3%,56% and 44.9%,18.1% and 47.6%,63.1% and 44.4%
CCCc1cc2cc(-n3nc(CC)c4c3CC(C)(C)CC4=O)cc(NC3CCC(O)CC3)c2c(=O)[nH]1 (stereo not given),17%,7.9% (active),-6.85% (active),30.6%,27.8%,32.8%,14.1%,26.6%,23.7%,40.8%
CCc1nnc(NC(=O)c2cc(-c3ccc(Cl)cc3Cl)oc2C)s1,70.5%,89.7%,94%,79.7%,29.5%,82.7%,97.8%,73.2%,74.4%,102%
COc1ccc(C(=O)c2c(N)c(C#N)cn2-c2ccc(Cl)cc2Cl)cc1,99.3%,98.5%,91%,93.1%,99.2%,95.7%,98.7%,89.6%,84%,97.9%
CN1CCN(Cc2ccc(NC(=O)c3cncc(C#Cc4cnc5ccc(O[C@@H]6CCOC6)nn45)c3)cc2C(F)(F)F)CC1,-40.4% (active),-54.6% (active),-98.4% (active),-48.9% (active),-72.9% (active),-40.4% (active),-97.4% (active),-76.3% (active),-96.9% (active),-82.4% (active)
